FBPA Giardia inh = blocks Giardia fructose-bisphosphate aldolase activity | A8B2U2 | purified Giardia FBPA | Potency, µM (highest dose often 59.6 µM), for inactives: top-dose activity, negative = inhibition, actives largely listed as inhibitors | 0.71% of 290,000 active | AID 2451; also: potency is read from the fitted curve at half-maximal effect; % is scaled to controls: 0 for no effect and ±100 for the full control effect; nearly all actives have a fitted effect of over 55% in size
Target sequence (A8B2U2 whole entry, looked up): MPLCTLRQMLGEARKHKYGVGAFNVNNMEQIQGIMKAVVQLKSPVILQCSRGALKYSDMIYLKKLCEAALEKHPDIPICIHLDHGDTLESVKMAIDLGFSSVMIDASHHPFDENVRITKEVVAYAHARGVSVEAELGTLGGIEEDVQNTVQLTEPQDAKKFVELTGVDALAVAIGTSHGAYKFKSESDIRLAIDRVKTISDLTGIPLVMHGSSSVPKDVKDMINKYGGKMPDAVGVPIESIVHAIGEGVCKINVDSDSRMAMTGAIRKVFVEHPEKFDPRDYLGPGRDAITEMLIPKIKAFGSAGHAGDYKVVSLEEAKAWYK
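40 nM FBPA preincubated 10 min at RT with compound (up to 57.5 uM final), then substrate plus GAPDH/TPI/NAD/arsenate coupling and diaphorase/resazurin added. Fluorescence read after 20 min at RT, 525/598 nm.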
Sm TGR block = inhibitors of Schistosoma mansoni thioredoxin glutathione reductase; Q962Y6; purified TGR, DTNB reduction, TNB absorbance 405 nm; Potency, µM (titrated, usually from 114 µM), for the others: at the highest dose activity change, negative = inhibition, hits mostly inhibitors; 3% of 360,000 active; AID 485364; also: potency is read from the fitted curve at half-maximal effect; % is scaled to controls: 0 for no effect and ±100 for the full control effect; nearly all actives have a fitted effect of over 60% in size
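TGR 20 nM + NADPH 100 uM (dispensed conc.), cpd preinc 15 min RT; start with NADPH (500 uM addition) then DTNB (15 mM addition). Kinetic TNB absorbance, 405 nm filter. Four-parameter Hill fit across titration.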
TbPYK inhibitor = inhibitors of Trypanosoma brucei pyruvate kinase. TbPYK enzyme, Kinase-Glo Plus ATP luminescence, 45 min. 0.12% of 410,000 active. Q57TT1. Potency, µM (top dose mostly 76.8 µM), for the others: top-dose activity, negative = inhibition, hits mostly inhibitors. AID 624173; also: potency is read from the fitted curve at half-maximal effect; % is scaled to controls: 0 for no effect and ±100 for the full control effect; nearly all actives have a fitted effect of over 50% in size
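Enzyme and substrate buffer are dispensed first and compound is pin-transferred. ADP at 130 uM final then starts the reaction, which runs 45 min at room temperature. Detection reagent is added for 10 min before luminescence is imaged.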
LmPK inhibitor = inhibitors of Leishmania mexicana pyruvate kinase. Q27686. Potency, µM (highest dose often 57.5 µM), for the others: at the highest dose activity change, negative = inhibition, most hits filed as inhibitors. AID 1721. purified LmPK, Kinase-Glo ATP luminescence, 1 h. 0.37% of 290,000 active; also: potency is read from the fitted curve at half-maximal effect; % is scaled to controls: 0 for no effect and ±100 for the full control effect
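ATP generated from ADP (0.1 mM) and PEP (0.5 mM) by 0.1 nM LmPK over 1 h at room temperature (pH 7.2 imidazole buffer) was detected by coupled luciferase luminescence. Values were normalized to uninhibited and no-enzyme wells.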
Shiga toxin inh = Shiga toxin inhibition; inhibition, % at 38.7 µM; 9.2% of 290,000 active; Vero cells, Shiga toxin protein synthesis inhibition reporter; AID 2315; in the data active = inhibition mostly above about 28%, no sharp cut-off; inactive = mostly below about 43%; also: 0% is about no effect
Cycloheximide cs = counter-screen for Shiga toxin inhibitors: cycloheximide protein synthesis inhibition; 12% of 300,000 active; max response, %; cell reporter, cycloheximide protein synthesis inhibition counterscreen; in the data active = max response mostly above about 13%, no sharp cut-off; inactive = mostly below about 14%; also: read at 38.3 µM for the half of the compounds with a filed dose; 0% is about no effect
Active calls of the source: *; [ ] = remark or other dose. This is one part of a sample in which hits are shown more often than they occur. Unless noted, calls follow the shape of the dose curve; as a rule, active = well fitted curve in the direction sought with a large enough effect; inconclusive = small, poorly fitted or top-dose-only effect, or another doubt; inactive = no such curve, though single readings can be large; an effect the other way counts as inactive or inconclusive.

Cc1ccccc1Nc1nc(N)nc(CN(C)Cc2ccccc2Cl)n1 was read as FBPA Giardia inh 6%, Sm TGR block -8%, TbPYK inhibitor 0%, LmPK inhibitor -2%, Shiga toxin inh 18 and Cycloheximide cs 31*.
CCCC(=O)Nc1ccc(NC(=O)C23CC4CC(CC(C4)C2)C3)cn1 was read as FBPA Giardia inh -4%, Sm TGR block 1%, TbPYK inhibitor 2%, LmPK inhibitor -14%, Shiga toxin inh 30 and Cycloheximide cs 11.
For O=C(O)c1cccc(-c2ccc(/C=N/Nc3ccc([N+](=O)[O-])cc3)o2)c1 the results were FBPA Giardia inh -22%, Sm TGR block -21%, TbPYK inhibitor -3%, LmPK inhibitor 0%, Shiga toxin inh 54 and Cycloheximide cs 17*.
`CC(C)c1ccc(/C=N/NC(=O)c2cccc(Cl)c2)cc1` gave FBPA Giardia inh 1%, Sm TGR block -5%, TbPYK inhibitor -5%, LmPK inhibitor -20%, Shiga toxin inh active and Cycloheximide cs 49*.
Screening COC(=O)c1sccc1NC(=O)Nc1ccc(OC)cc1 returned FBPA Giardia inh -16%, Sm TGR block 0%, TbPYK inhibitor inconclusive, LmPK inhibitor inconclusive, Shiga toxin inh 108* and Cycloheximide cs 35*.
CNc1ccc(/C=C2\COc3ccccc3C2=O)cc1[N+](=O)[O-] was read as FBPA Giardia inh 5%, Sm TGR block -13%, TbPYK inhibitor 3%, LmPK inhibitor 8%, Shiga toxin inh 15 and Cycloheximide cs -2.
For COC(=O)c1ccc(Cn2nnc3ccccc32)cc1 the results were FBPA Giardia inh 5%, Sm TGR block 1%, TbPYK inhibitor 4%, LmPK inhibitor 6%, Shiga toxin inh 2 and Cycloheximide cs -3.
CC[C@@H]1/C=C(\C)C[C@H](C)C[C@H](OC)[C@H]2O[C@@](O)(C(=O)C(=O)N3CCCC[C@H]3C(=O)O[C@H](/C(C)=C/[C@@H]3CC[C@H](Cl)[C@H](OC)C3)[C@H](C)[C@@H](O)CC1=O)[C@H](C)C[C@@H]2OC was read as TbPYK inhibitor -7%.
O=C(NCc1ccc2c(c1)OCO2)c1ccc(NC(=O)C2CCCO2)cc1 (stereo not given) was read as FBPA Giardia inh 1%, Sm TGR block -5%, TbPYK inhibitor 6%, LmPK inhibitor 1%, Shiga toxin inh -12 and Cycloheximide cs 11.
`CCCCNC(=O)CSc1nc(N)c(C(=O)Nc2ccc(OC)cc2)s1` gave FBPA Giardia inh 3%, Sm TGR block 0%, TbPYK inhibitor -3%, LmPK inhibitor -6%, Shiga toxin inh 28* and Cycloheximide cs 30*.
Cc1ccc(C2CC(c3cccs3)=NN2C(=O)CCl)cc1 (stereo not given) was read as FBPA Giardia inh 10%, Sm TGR block 2.5µM*, TbPYK inhibitor -7%, LmPK inhibitor 0%, Shiga toxin inh 43* and Cycloheximide cs 43*.
For CC(NC(=O)Cn1ncc2c3ccccc3n(Cc3ccc(F)cc3)c2c1=O)c1ccccc1 (stereo not given) the results were Sm TGR block -1% and TbPYK inhibitor 0%.
`N#Cc1cccc(-c2nc3cnc(Nc4ccccc4)nc3n(C[C@H]3CCCO3)c2=O)c1` gave FBPA Giardia inh 0% and TbPYK inhibitor -7%.
Screening CCn1cc(Br)c(C(=O)N2CCN(c3ccccc3)CC2)n1 returned FBPA Giardia inh -8%, Sm TGR block -9%, TbPYK inhibitor 14%, LmPK inhibitor 6%, Shiga toxin inh 13 and Cycloheximide cs -2.
Cc1ccccc1NCc1ccccc1O was read as FBPA Giardia inh inconclusive, Sm TGR block -3%, TbPYK inhibitor -5%, LmPK inhibitor 2%, Shiga toxin inh -10 and Cycloheximide cs 4.
For COc1ccc2oc(=O)c(C(=O)OCc3ccccc3)cc2c1 the results were FBPA Giardia inh 5%, Sm TGR block -9%, TbPYK inhibitor -11%, LmPK inhibitor 3%, Shiga toxin inh 36 and Cycloheximide cs 23*.
For Cc1nc(Nc2ccc(C(=O)O)cc2)sc1-c1ccccc1 the results were FBPA Giardia inh 8%, Sm TGR block -1%, TbPYK inhibitor -4%, LmPK inhibitor 2%, Shiga toxin inh 84* and Cycloheximide cs 53*.
For CC(C)(C)c1cc(NC(=O)Nc2ccccc2OC(F)(F)F)no1 the results were FBPA Giardia inh 6%, Sm TGR block 10%, TbPYK inhibitor 2%, LmPK inhibitor 9%, Shiga toxin inh 13 and Cycloheximide cs 5.
`CN(C)CCN(C(=O)c1ccc(S(=O)(=O)N(C)C)cc1)c1nc2cc3c(cc2s1)OCCO3` gave FBPA Giardia inh 6%, Sm TGR block -1%, TbPYK inhibitor -6%, LmPK inhibitor 5%[11.5 µM], Shiga toxin inh 41 and Cycloheximide cs 22*.
Screening CCCn1c(C)cc(C(=O)CSc2nc3ccccc3c(=O)n2Cc2ccco2)c1C returned FBPA Giardia inh -3%, Sm TGR block -7%, TbPYK inhibitor 3%, LmPK inhibitor 1%, Shiga toxin inh 57* and Cycloheximide cs 49*.
`O=C(/C=C/c1ccco1)Nc1ccccc1N1CCCC1` gave FBPA Giardia inh -2%, Sm TGR block 40µM*, TbPYK inhibitor -1%, LmPK inhibitor 1%, Shiga toxin inh 40 and Cycloheximide cs 12*.
Screening Cc1cc(C)cc(-n2ccnc2SCC(=O)Nc2nccs2)c1 returned FBPA Giardia inh -1%, Sm TGR block 3%, TbPYK inhibitor 0%, LmPK inhibitor 3%, Shiga toxin inh -6 and Cycloheximide cs 1.
Screening CC(CN1CCCC1)OC(=O)c1ccc(F)cc1 (stereo not given) returned FBPA Giardia inh inconclusive, Sm TGR block 4%, TbPYK inhibitor 1%, LmPK inhibitor 0%, Shiga toxin inh -4 and Cycloheximide cs -1.
`N#C/C(=C\C=C\c1ccccc1[N+](=O)[O-])c1nc(-c2ccc3c(c2)OCO3)cs1` gave FBPA Giardia inh -3%, Sm TGR block -6%, TbPYK inhibitor 0%, LmPK inhibitor 7%, Shiga toxin inh -4 and Cycloheximide cs -1.
Oc1ccccc1/C=C/c1noc(-c2ccccc2O)n1 was read as FBPA Giardia inh -6%, TbPYK inhibitor 5%, LmPK inhibitor -3%, Shiga toxin inh 70* and Cycloheximide cs 33*.
Screening CC(C)(Cc1ccc(O)cc1)NC(=O)SCc1ccccc1 returned FBPA Giardia inh 7%, Sm TGR block -4%, TbPYK inhibitor 0%, LmPK inhibitor 2%, Shiga toxin inh 12 and Cycloheximide cs 9.
Screening CCOc1ccc(-c2nnc(SCc3nnc(-c4ccccc4)o3)n2-c2ccccc2F)cc1 returned FBPA Giardia inh -25%, Sm TGR block -6%[11.4 µM], TbPYK inhibitor -26%, LmPK inhibitor 8%, Shiga toxin inh 52 and Cycloheximide cs 20*.
Screening CCCCN1CC(=O)N2[C@H]3c4ccccc4OC[C@@H]3[C@H](C(=O)OCC)[C@]2(C)C1=O returned TbPYK inhibitor 1%.
Cc1ccccc1OCc1nc2ccccc2c(=O)n1/N=C/c1cccc([N+](=O)[O-])c1 was read as FBPA Giardia inh 3%, Sm TGR block -8%, TbPYK inhibitor -8%, LmPK inhibitor 0%, Shiga toxin inh active and Cycloheximide cs 23*.
Cc1ccc(-c2cn3c(n2)SCC3)cc1 was read as FBPA Giardia inh 6%, Sm TGR block -13%, TbPYK inhibitor -1%, LmPK inhibitor 2%, Shiga toxin inh 141* and Cycloheximide cs 43*.
